Most compounds without a hit are left out; they make up all but 7.5% or so of the library.
Rab9 prom act: activators of Rab9 promoter. Huh7 Rab9 promoter-luciferase reporter, luminescence, 24 h. hit rate 2.8% among 320,000. Potency, µM (titrated, usually from 9.22 µM), for the others: at the top dose activation, negative = inhibition, usual class: activators; further: % of control where 0% means no effect; nearly all actives have a fitted effect of over 60% in size
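Steps: seed 1500 Huh7 Rab9-luc cells per well, rest 2 h at 37 °C; add compound in DMSO; incubate 24 h; add luciferase reagent, 10 min ambient; read luminescence.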
FLuc counter: firefly luciferase modulation, counter-screen for miR-21 project | purified FLuc, Km substrates, luminescence inhibition | Potency, µM (doses to about 57.5 µM), without a hit: top-dose activity change, negative = inhibition, most hits filed as inhibitors | hit rate 6.9% among 360,000 | P08659;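 further: plate controls were vehicle for no effect and reference inhibitor for full effect; nearly all actives have a fitted effect of over 55% in size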
Target sequence (P08659 whole entry, looked up): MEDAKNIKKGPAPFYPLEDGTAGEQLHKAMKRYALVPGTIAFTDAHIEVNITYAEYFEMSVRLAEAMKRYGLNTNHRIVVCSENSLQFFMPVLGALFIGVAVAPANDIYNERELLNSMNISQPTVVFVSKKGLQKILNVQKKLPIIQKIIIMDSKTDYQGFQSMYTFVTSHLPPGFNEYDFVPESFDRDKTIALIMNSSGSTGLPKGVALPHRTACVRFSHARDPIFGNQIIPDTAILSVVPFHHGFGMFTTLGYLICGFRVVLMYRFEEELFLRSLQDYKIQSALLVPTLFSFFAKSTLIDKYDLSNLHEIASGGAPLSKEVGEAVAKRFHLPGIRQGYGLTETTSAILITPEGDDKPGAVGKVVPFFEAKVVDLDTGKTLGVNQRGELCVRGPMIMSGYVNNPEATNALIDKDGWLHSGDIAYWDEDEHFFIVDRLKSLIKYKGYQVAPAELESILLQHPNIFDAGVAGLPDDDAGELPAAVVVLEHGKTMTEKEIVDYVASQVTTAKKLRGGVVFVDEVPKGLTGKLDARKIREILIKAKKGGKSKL
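Biochemical qHTS of compounds, final roughly 60 µM downward over six points, against 10 nM purified firefly luciferase using Km concentrations of substrates (10 uM D-luciferin, 10 uM ATP) in Tris acetate pH 7.5 buffer; luminescence output.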
Luc counter: Kinase-Glo luciferase inhibition (counter-screen) | Kinase-Glo luciferase, ATP luminescence, 8 min | AID 1379 | hit rate 0.28% among 200,000 | Potency, µM (series often up to 38.3 µM), for inactives: at the top dose activity change, negative = inhibition, actives largely listed as inhibitors; further: on the % scale 0 is the no-effect control and ±100 the full control effect; nearly all actives have a fitted effect of over 60% in size
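Kinase-Glo luciferase light output from ATP and luciferin was measured with 10 uM ATP, within the enzyme's linear range. Buffer: 50 mM imidazole pH 7.2, 50 mM KCl, 7 mM MgCl2, 0.01% Tween 20, 0.05% BSA; luminescence read after 8 min at ambient temperature.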
ELG1 genotoxic: induces genotoxicity in HEK293T cells with luciferase-tagged ELG1 | HEK293T ELG1-luciferase reporter, luminescence, 16 h | Potency, µM (doses to about 46 µM), inactives show top-dose activity change, positive = activation, actives largely listed as activators | hit rate 1.3% among 330,000; further: % of control where 0% means no effect; nearly all actives have a fitted effect of over 60% in size
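DMSO vehicle served as control against compound-treated ELG1-luciferase HEK293T cells; exposure lasted 16 hr at 37 °C and 5% CO2, followed by ONE-Glo luminescence detection after 30 min.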
NPC1 promoter act: activators of NPC1 promoter; Huh7 NPC1 promoter luciferase reporter, 24 h; Potency, µM (series often up to 9.22 µM), for the others: at the top dose activation, actives largely listed as activators; hit rate 2.4% among 320,000; AID 485313; further: % of control where 0% means no effect; nearly all actives have a fitted effect of over 60% in size
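Stable NPC1-promoter luciferase Huh7 line; cpd (DMSO) 24 h, 37 °C, 5% CO2; Amplite luciferase reagent 10 min RT; luminescence readout. qHTS format.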
SMN2 splice up: increases expression of the SMN2 splice variant | HEK293 SMN2-luciferase splicing reporter, luminescence, 30-36 h | Potency, µM (top dose mostly 46.1 µM), for inactives: at the top dose activity change, positive = activation, usual class: activators | hit rate 2.8% among 210,000; further: % of control where 0% means no effect; nearly all actives have a fitted effect of over 55% in size
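HEK293 cells carry an SMN2 minigene-luciferase reporter in which exon 7 inclusion puts luciferase in frame. Cells were seeded at 2000 cells/well, attached for 10-12 hours, then exposed to compounds for 30-36 hours at 37C before ONE-Glo luminescence.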
* = called active by the depositor; ? = inconclusive; · = not tested or not shown; [ ] = dose if it differs, or a comment. The call rests on the fitted dose curve; in most records, active means well fitted curve in the direction sought with a large enough effect; inconclusive means small, poorly fitted or top-dose-only effect, or another doubt; inactive means no such curve, though single readings can be large; an effect the other way counts as inactive or inconclusive. Potency means the concentration at half of the fitted maximal effect.

SMILES | Rab9 prom act | FLuc counter | Luc counter | ELG1 genotoxic | NPC1 promoter act | SMN2 splice up
O=C(Nc1ccc(-c2nc3cc(Cl)ccc3o2)cc1)C1CCCO1 (stereo not drawn) | 0.5µM* | 1.2µM* | -2% | 18µM* | 0.79µM* | 2.8µM*
Cn1c(Oc2ccccc2)nc2c1c(=O)n(Cc1ccc(Cl)cc1Cl)c(=O)n2C | · | 6% | · | · | · | -9%
O=C(NC1CCCCC1)C(=S)NC1CCCCC1 | 3.5µM* | ? | -2% | ? | 2.8µM* | 14µM*
Cc1cccc(/C(N)=N/OC(=O)c2cccnc2)c1 | 4µM* | 9.5µM* | -28% | ? | ? | ·
O=C(O)/C=C/C(=O)Nc1cccc2cccnc12 | 11% | ? | · | 6% | 2% | ·
COc1ccc(NC(=O)CSc2ccc(C)cc2)cc1 | 27% | 21µM* | 1% | ? | ? | 8%
Cc1c(/C=N/O)sc2ccccc12 | -1% | ? | · | 1% | -4% | ·
COc1ccc(-c2nc3ccc([N+](=O)[O-])cc3o2)cc1 | 1.1µM* | 0.76µM* | -6% | 6.5µM* | 1.6µM* | 11µM*
Cc1ccccc1C(=O)NNC(=O)CSc1nc(-c2ccccc2)cc(=O)[nH]1 | 20% | 11µM* | -2% | 6% | 11% | 5%
CN(C)/C=C/C(=O)c1ccc(Cl)s1 | 13% | -13% | -4% | ? | 6% | 2%
CNC(=O)c1ccc(Nc2nc(-c3ccccc3)nc3ccccc23)cc1 | 16% | ? | · | -16% | 16% | ·
C=C[C@H]1CCC=C2C(=O)CCC[C@@H]21 | · | · | 2% | · | · | 2%
COCCN(C(=O)C1CC1)c1nnc(-c2ccc(C)cc2)s1 | 11% | ? | 2% | 6% | 16% | -15%
COc1cccc(Nc2ncnc3nc[nH]c23)c1 | ? | 19µM* | -12% | 13% | ? | 13µM*
COc1ccccc1NCC(=O)N/N=C/C=C/c1ccccc1 | 0% | 27µM* | 2% | 2% | 0% | 17%
CCSc1nc(N)nc(-c2cccs2)c1C#N | 23% | ? | -1% | 21µM* | 26% | ?
CCC(=O)N1CCc2cc(CNC(=O)Cc3ccc(OC)c(OC)c3)ccc21 | · | 2% | · | · | · | ·
O=C(C1CCCO1)N1CCN(c2c3c(nc4cc(-c5ccc(F)cc5)nn24)CCC3)CC1 (stereo not drawn) | 2% | 4.8µM* | 4% | 0% | 1% | -2%
Cc1ccc2nc(N3C(=O)CNC3=S)sc2c1 | ? | 1.5µM* | · | 21µM* | 1.1µM* | ·
COc1cccc(Cn2c(=O)c(-c3ccc(Cl)cc3)nc3cnc(N(C)C)nc32)c1 | · | · | 0% | · | · | 1%
Cc1nc(N2CCOCC2)c2nc(-c3ccccc3)n(CCN3CCCCC3)c2n1 | · | · | -1% | · | · | -3%
COc1ccc(/C=N/NC2=NCCCCC2)c(OC)c1 | 9% | 17µM* | 5% | 3% | 8% | ?
COC(=O)c1ccc(-c2nc(O)c(C)s2)cc1 | 0% | 9.5µM* | -1% | 11% | -4% | 3%
CSCc1c(C(=O)Nc2ccc(N3CCOCC3)cc2)oc2ccccc12 | 0% | 1% | -1% | 5% | 7% | -20%
C/C(=N\OCc1cccc(C(=O)O)c1)c1ccc(Cl)cc1 | 0.089µM* | 0.095µM* | · | ? | ? | ·
SMILES | Rab9 prom act | FLuc counter | Luc counter | ELG1 genotoxic | NPC1 promoter act | SMN2 splice up
N#Cc1c(NC(=S)NC(=O)c2ccccc2)sc2c1CCCC2 | ? | ? | -1% | 11% | 25% | 16%
COc1ccc(C(=O)Nc2nc(CC(=O)NCCc3ccccc3)cs2)cc1 | 30% | 4.8µM* | · | -8% | 24% | ·
Cc1ccc2nc(NC(=O)c3cc(=O)c4cc(C)c(C)cc4o3)sc2c1 | · | -8% | · | · | · | -5%
CCCn1c(C)cc(C(=O)CSc2nc3nc(C)cc(C)n3n2)c1C | 0% | 21µM* | -2% | 0% | -1% | -18%
COc1ccc(-c2ccc(NC(=O)c3ccc(Br)o3)cc2)nn1 | 1.1µM* | ? | · | 2.1µM* | 2µM* | ·
O=c1c(S(=O)(=O)c2cccc(Cl)c2)cn(Cc2ccccc2)c2cc(N3CCCCC3)c(F)cc12 | · | -5% | · | · | · | ·
COc1cccc(-c2csc(N3CCN(C(=S)NCC(C)C)CC3)n2)c1 | -5% | ? | · | -3% | -1% | ·
CCOc1ccc(CC(=O)Nc2sc(Cc3ccccc3)c(C)c2C(N)=O)cc1OCC | -1% | -6% | 2% | -2% | -1% | -2%
